Data as given in PubChem BioAssay (NCATS).
Records with an inconclusive call do not appear. A number with no mark means an inactive call. Active and inactive are the calls of the source. The call rests on the fitted dose curve; in most records, active means well fitted cell-killing curve with a large enough effect; inconclusive means small, poorly fitted or top-dose-only effect, or effect the other way; inactive means flat fitted curve, though single readings scatter.

Test system: SKOV3
Experiment: Primary qHTS to identify gynecologic anti-cancer compounds using libraries of approved drugs and bioactive compounds (AID 1345084); further: nearly all actives have a fitted effect of over 55% in size
Details: Gynecologic cancer cell panel viability, ATPlite luminescence, 48 h; series mostly up to 57.5 µM; activity change, negative = cytotoxicity: at the top concentration
In short: (§1)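 Cytotoxicity screen measuring ATP content by luciferase luminescence. Each compound is applied at five concentrations for 48 h at 37 C with 5% CO2.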
On the % scale 0 is the no-effect control and ±100 the full control effect; potency means the concentration at half of the fitted maximal effect.

Structure (SMILES) | activity change, negative = cytotoxicity | Potency
COc1cc2c(c(OC)c1CC=C(C)C)C[C@H](c1ccc(O)c(CC=C(C)C)c1O)CO2 | 22.3% [at 25.3 µM] | 
OC(CC1c2ccccc2-c2cncn21)C1CCCCC1 (stereo not drawn) | -20.9% | 
Cc1cccc(N2CCN(C(=O)c3cc(S(=O)(=O)N(C)C)ccc3N3CCCC3)CC2)c1C | 0% | 
CC(O)C(C)n1ncn(-c2ccc(N3CCN(c4ccc(OCC5COC(Cn6cncn6)(c6ccc(Cl)cc6Cl)O5)cc4)CC3)cc2)c1=O (stereo not drawn) | 7.82% | 
COCCCNC(=O)c1ccc(Cn2c(=O)c3ccccc3n(Cc3ccc(C(C)C)cc3)c2=O)cc1 | 14.5% | 
C=C1C(=O)O[C@@H]2/C=C(\CO)CC/C=C(\CO)[C@H](OC(C)=O)C(OC(=O)C(C)CC)C12 (stereo partly drawn) | -0.394% [at 25.3 µM] | 
Cc1cc2sc(NC(=O)Cc3ccccc3)nc2cc1Cl | 3.9% | 
COc1ccc2c(NC(=O)Nc3cccc(C(F)(F)F)n3)ccnc2c1 | 13.8% | 
COc1cc(C(C)C)c(Oc2cnc(N)nc2N)cc1I | -1.19% | 
Cc1ccnc(NC(=O)C(C)c2cccc(C(=O)c3ccccc3)c2)c1 (stereo not drawn) | -15.5% | 
CCC(=O)N1CCOc2c(cc(-c3ccc(OC)c(OC)c3)cc2OC[C@H]2CCCN(C)C2)C1 | 0.721% | 
CNCc1cc(-c2ccccc2F)n(S(=O)(=O)c2cccnc2)c1 | 15% | 
CC(C)(CO)c1cc2cc(NC(=O)C3(c4ccc5c(c4)OC(F)(F)O5)CC3)c(F)cc2n1CC(O)CO (stereo not drawn) | 3.04% | 
C=C(CCC1C(C)(O)CCC2C(C)(C)C(O)CCC12C)C(O)CO (stereo not drawn) | -0.0574% [at 38.5 µM] | 
CC1=C2C[C@@]3(C)C(CCC[C@@H]3C)C(O)C2OC1=O (stereo partly drawn) | -1.84% | 
C[C@@H](NC(=O)C(=O)c1c[nH]c2ccc([N+](=O)[O-])cc12)c1ccccc1 | -2.52% | 
COc1cc2ncnc(Nc3ccc(F)c(Cl)c3)c2cc1O | 6.16% | 
CCC(C)c1ccc(NC(=O)Cn2cnc3c2c(=O)n(C)c(=O)n3C)cc1 (stereo not drawn) | -0.517% | 
COc1cc(OC)c(NC(=O)c2ccc(Cc3cc4c(cc3C)C(C)(C)CCC4(C)C)o2)c(OC)c1 | -22.7% | 
Cc1cc(C)nc(SCC(=O)Nc2ncc(Cc3cccc4ccccc34)s2)n1 | -0.811% | 

Structure (SMILES) | activity change, negative = cytotoxicity | Potency
C=C(C)C1=C[C@@]2(C)C(=CC1=O)CC[C@@H](O)[C@@H]2C | -2.22% | 
CCCSc1nc(N[C@@H]2C[C@H]2c2ccc(F)c(F)c2)c2nnn([C@@H]3C[C@H](OCCO)[C@@H](O)[C@H]3O)c2n1 | 0.0589% | 
Fc1ccc(-c2nc(-c3ccccc3F)[nH]c2-c2ccncc2)cc1 | 4.94% | 
CC1(CO)CC(O)[C@]2(C(=O)O)CCC34CC3(C=CC3[C@]5(C)C(CC[C@]34C)C(C)(CO)[C@@H](O)[C@H](O)[C@@H]5O)C2C1 (stereo partly drawn) | 1.61% [at 25.3 µM] | 
C=CCCN1CCC2(CC1)CN(C(=O)c1c(F)cccc1F)c1ccc(Cl)cc12 | 15.7% | 
O=c1cc(N2CCN(c3cccc(C(F)(F)F)c3)CC2)[nH]c(=O)n1C1CCCCC1 | 29.1% | 
COc1ccc(OC)c(-c2ccc(NC(=O)c3ccncc3F)cc2)c1 | -12.4% | 
CCOc1ccc(-n2c([C@@H](C)N(Cc3cccnc3)C(=O)Cc3ccc(OC(F)(F)F)cc3)nc3ncccc3c2=O)cc1 | 0% | 
CC1(C)CCCC2(C)C1C(=O)C=C(C(=O)O)C2(O)C(=O)O (stereo not drawn) | -34.9% | 
CC(C)=CCC[C@](C)(O[C@@H]1O[C@H](CO[C@@H]2OC[C@@H](O)[C@H](O)[C@H]2O)[C@@H](O)[C@H](O)[C@H]1O)[C@H]1CC[C@]2(C)[C@@H]1[C@H](O)C[C@@H]1[C@@]3(C)CC[C@H](O[C@@H]4O[C@H](CO)[C@@H](O)[C@H](O)[C@H]4O)C(C)(C)[C@@H]3CC[C@]12C | -0.48% [at 25.3 µM] | 
C/C=C(/C=C(C)/C=C/C=C/C=C(\C)C(=O)C12OC1C(O)(CCO)NC2=O)C(=O)OC (stereo not drawn) | -5.64% [at 25.3 µM] | 
CC(C)c1cc(-c2ccc(F)c3ccccc23)nc(N)n1 | 11.7% | 
c1cc(NC2CCNCC2)nc(-c2cnc3ccccn23)c1 |  | 8.91 µM (active)
CC(=O)O[C@@H]1CC[C@@]2(C)C(CC[C@]3(C)C2[C@H](O)C=C2[C@H]4[C@@H](C)[C@H](C)CC[C@]4(C)CC[C@]23C)[C@@]1(C)C(=O)O (stereo partly drawn) | 8.7% [at 25.3 µM] | 
CCN(CCNC(=O)Nc1ccccc1Br)c1cccc(C)c1 | 11.8% | 
Cc1cc2c(c(=O)o1)C=C1CC[C@H]([C@H](C)Cn3cnc(=N)c4[nH]cnc43)C[C@@H]1O2 | -25.2% | 
CC(=O)OC/C(=C/C(=O)O)CC[C@@H]1C(C=O)=CC[C@@H]2C(C)(C)CCC[C@@]12C | -8.32% [at 38.5 µM] | 
CC(C)(C)c1ccc(NC(=O)N2CCN(c3ncccc3Cl)CC2)cc1 |  | 22.4 µM (active)
C=C1CCC2C(C)(C(=O)O)CCCC2(C)C1CCC1=CCOC1=O (stereo not drawn) | 22.8% [at 38.5 µM] | 

Test system: Tov-21-G
Experiment: as above
Details: Gynecologic cancer cell panel viability, ATPlite luminescence, 48 h; series mostly up to 57.5 µM; activity change, negative = cytotoxicity: at the top concentration
In short: as §1

Structure (SMILES) | activity change, negative = cytotoxicity | Potency
COc1cc2c(c(OC)c1CC=C(C)C)C[C@H](c1ccc(O)c(CC=C(C)C)c1O)CO2 | 20.2% [at 25.3 µM] | 
OC(CC1c2ccccc2-c2cncn21)C1CCCCC1 (stereo not drawn) | 5.29% | 
Cc1cccc(N2CCN(C(=O)c3cc(S(=O)(=O)N(C)C)ccc3N3CCCC3)CC2)c1C | 12.9% | 
CC(O)C(C)n1ncn(-c2ccc(N3CCN(c4ccc(OCC5COC(Cn6cncn6)(c6ccc(Cl)cc6Cl)O5)cc4)CC3)cc2)c1=O (stereo not drawn) | -0.543% | 
COCCCNC(=O)c1ccc(Cn2c(=O)c3ccccc3n(Cc3ccc(C(C)C)cc3)c2=O)cc1 | 1.93% | 
C=C1C(=O)O[C@@H]2/C=C(\CO)CC/C=C(\CO)[C@H](OC(C)=O)C(OC(=O)C(C)CC)C12 (stereo partly drawn) | -20.1% [at 25.3 µM] | 
Cc1cc2sc(NC(=O)Cc3ccccc3)nc2cc1Cl | -16.7% | 
COc1ccc2c(NC(=O)Nc3cccc(C(F)(F)F)n3)ccnc2c1 | -3.19% | 
COc1cc(C(C)C)c(Oc2cnc(N)nc2N)cc1I | -6.47% | 
Cc1ccnc(NC(=O)C(C)c2cccc(C(=O)c3ccccc3)c2)c1 (stereo not drawn) | 3.07% | 
CCC(=O)N1CCOc2c(cc(-c3ccc(OC)c(OC)c3)cc2OC[C@H]2CCCN(C)C2)C1 | 0.665% | 
CNCc1cc(-c2ccccc2F)n(S(=O)(=O)c2cccnc2)c1 | 1.94% | 
CC(C)(CO)c1cc2cc(NC(=O)C3(c4ccc5c(c4)OC(F)(F)O5)CC3)c(F)cc2n1CC(O)CO (stereo not drawn) | 8.66% | 
C=C(CCC1C(C)(O)CCC2C(C)(C)C(O)CCC12C)C(O)CO (stereo not drawn) | -3.43% [at 38.5 µM] | 
CC1=C2C[C@@]3(C)C(CCC[C@@H]3C)C(O)C2OC1=O (stereo partly drawn) | -0.923% | 
C[C@@H](NC(=O)C(=O)c1c[nH]c2ccc([N+](=O)[O-])cc12)c1ccccc1 | 26.2% | 
COc1cc2ncnc(Nc3ccc(F)c(Cl)c3)c2cc1O | -26.9% | 
CCC(C)c1ccc(NC(=O)Cn2cnc3c2c(=O)n(C)c(=O)n3C)cc1 (stereo not drawn) | 3.63% | 
COc1cc(OC)c(NC(=O)c2ccc(Cc3cc4c(cc3C)C(C)(C)CCC4(C)C)o2)c(OC)c1 | 5.39% | 
Cc1cc(C)nc(SCC(=O)Nc2ncc(Cc3cccc4ccccc34)s2)n1 | 0.77% | 

Structure (SMILES) | activity change, negative = cytotoxicity | Potency
C=C(C)C1=C[C@@]2(C)C(=CC1=O)CC[C@@H](O)[C@@H]2C | -3.85% | 
CCCSc1nc(N[C@@H]2C[C@H]2c2ccc(F)c(F)c2)c2nnn([C@@H]3C[C@H](OCCO)[C@@H](O)[C@H]3O)c2n1 | 0.125% | 
Fc1ccc(-c2nc(-c3ccccc3F)[nH]c2-c2ccncc2)cc1 | 4.08% | 
CC1(CO)CC(O)[C@]2(C(=O)O)CCC34CC3(C=CC3[C@]5(C)C(CC[C@]34C)C(C)(CO)[C@@H](O)[C@H](O)[C@@H]5O)C2C1 (stereo partly drawn) | -7.74% [at 25.3 µM] | 
C=CCCN1CCC2(CC1)CN(C(=O)c1c(F)cccc1F)c1ccc(Cl)cc12 | -1.58% | 
O=c1cc(N2CCN(c3cccc(C(F)(F)F)c3)CC2)[nH]c(=O)n1C1CCCCC1 | 8.69% | 
COc1ccc(OC)c(-c2ccc(NC(=O)c3ccncc3F)cc2)c1 | -4.67% | 
CCOc1ccc(-n2c([C@@H](C)N(Cc3cccnc3)C(=O)Cc3ccc(OC(F)(F)F)cc3)nc3ncccc3c2=O)cc1 | 22.1% | 
CC1(C)CCCC2(C)C1C(=O)C=C(C(=O)O)C2(O)C(=O)O (stereo not drawn) | -17% | 
CC(C)=CCC[C@](C)(O[C@@H]1O[C@H](CO[C@@H]2OC[C@@H](O)[C@H](O)[C@H]2O)[C@@H](O)[C@H](O)[C@H]1O)[C@H]1CC[C@]2(C)[C@@H]1[C@H](O)C[C@@H]1[C@@]3(C)CC[C@H](O[C@@H]4O[C@H](CO)[C@@H](O)[C@H](O)[C@H]4O)C(C)(C)[C@@H]3CC[C@]12C | -0.769% [at 25.3 µM] | 
C/C=C(/C=C(C)/C=C/C=C/C=C(\C)C(=O)C12OC1C(O)(CCO)NC2=O)C(=O)OC (stereo not drawn) | -11.1% [at 25.3 µM] | 
CC(C)c1cc(-c2ccc(F)c3ccccc23)nc(N)n1 | 2.14% | 
c1cc(NC2CCNCC2)nc(-c2cnc3ccccn23)c1 |  | 15.8 µM (active)
CC(=O)O[C@@H]1CC[C@@]2(C)C(CC[C@]3(C)C2[C@H](O)C=C2[C@H]4[C@@H](C)[C@H](C)CC[C@]4(C)CC[C@]23C)[C@@]1(C)C(=O)O (stereo partly drawn) | 9.44% [at 25.3 µM] | 
CCN(CCNC(=O)Nc1ccccc1Br)c1cccc(C)c1 | 0.0719% | 
Cc1cc2c(c(=O)o1)C=C1CC[C@H]([C@H](C)Cn3cnc(=N)c4[nH]cnc43)C[C@@H]1O2 | -7.4% | 
CC(=O)OC/C(=C/C(=O)O)CC[C@@H]1C(C=O)=CC[C@@H]2C(C)(C)CCC[C@@]12C | -1.22% [at 38.5 µM] | 
CC(C)(C)c1ccc(NC(=O)N2CCN(c3ncccc3Cl)CC2)cc1 | 2.07% | 
C=C1CCC2C(C)(C(=O)O)CCCC2(C)C1CCC1=CCOC1=O (stereo not drawn) | 3.64% [at 38.5 µM] | 
